Compounds with a hit are over-represented: about 15% of the library has one in this group of screens.
SARS PLP yeast = qHTS of Yeast-based Assay for SARS-CoV PLP; S. cerevisiae expressing SARS-CoV PLpro, growth rescue; 330,000 tested, 0.19% active; AID 485353, 2010; Potency, µM (highest dose often 32.9 µM), for the others: top-dose activity, positive = growth rescue, usual class: activators; calls by dose curve; note: potency is the fitted concentration of half-maximal effect; 0% is about no effect; nearly all actives have a fitted effect of over 55% in size
Pf growth 48h = Primary qHTS for delayed death inhibitors of the malarial parasite plastid, 48 hour incubation; 310,000 tested, 5.9% active; Potency, µM (titrated, usually from 28.7 µM), for inactives: at the highest dose activity change, negative = inhibition, hits mostly inhibitors; P. falciparum luciferase growth in erythrocytes, 48 h; AID 504832, 2011; note: potency is the fitted concentration of half-maximal effect; % is set by controls: 0 for no effect and ±100 for the full control effect
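Luciferase-expressing P. falciparum in infected erythrocytes (2% hematocrit, 0.1% parasitemia final) in RPMI 1640/0.5% Albumax were exposed to compound for 48 hours at 37 C, 5% CO2; growth read as luminescence.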
Sm TGR inh = qHTS Assay for the Inhibitors of Schistosoma Mansoni Peroxiredoxins; Schistosoma mansoni thioredoxin glutathione reductase (TGR), Q962Y6; purified TGR, DTNB reduction, TNB absorbance 405 nm; Potency, µM (titrated, usually from 114 µM), inactives show top-dose activity change, negative = inhibition, most hits filed as inhibitors; 360,000 tested, 3% active; note: potency is the fitted concentration of half-maximal effect; % is set by controls: 0 for no effect and ±100 for the full control effect; nearly all actives have a fitted effect of over 60% in size
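Kinetic colorimetric format: TGR-catalysed, NADPH-driven DTNB reduction monitored via TNB absorbance. Enzyme dispensed at 20 nM; compound exposure 15 min at room temperature before reaction start.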
Pf growth 96h = Primary qHTS for delayed death inhibitors of the malarial parasite plastid, 96 hour incubation | P. falciparum luciferase reporter growth, 96 h | Potency, µM (highest dose often 28.7 µM), for the others: at the highest dose activity change, negative = inhibition, most hits filed as inhibitors | 320,000 tested, 6.9% active; note: potency is the fitted concentration of half-maximal effect; % is set by controls: 0 for no effect and ±100 for the full control effect
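Two-generation exposure (96 h) targets delayed-death phenotype. Reporter parasites carrying integrated firefly luciferase, in red cells at 2% hematocrit and 0.05% parasitemia final, kept at 37 C, 5% CO2; luminescence loss indicates inhibition.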
HCMV inh = qHTS Assay for inhibitors of the human cytomegalovirus (HCMV). activity change, negative = inhibition, % at 57.5 µM. AID 1259415, 2018. HFF cells, HCMV-luciferase reporter, 72 h; hits give low values. 410,000 tested, 4.5% active; in the data active = activity change below about -60%; inconclusive = no clear call, values can overlap the other calls; inactive = above about -39%; note: % is set by controls: 0 for no effect and ±100 for the full control effect
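Luciferase read-out from HCMV-luciferase-infected HFFs (MOI 1 PFU/cell) 72 h post infection at 37C; compounds added after 16 h cell attachment; activity normalized between buffer-only basal and Salinomycin (10uM) inhibitor controls.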
HCV inhibitor = qHTS Assay for Inhibitors of Hepatitis C Virus (HCV); Huh7.5.1 HCVcc-Cre infection, luciferase reporter, 44 h; Potency, µM (top dose mostly 41.8 µM), for inactives: at the highest dose activity change, negative = inhibition, actives largely listed as inhibitors; 340,000 tested, 3.4% active; note: potency is the fitted concentration of half-maximal effect; % is set by controls: 0 for no effect and ±100 for the full control effect
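Luciferase read-out (15 sec integration) after a 15 min room-temperature substrate step quantifies HCVcc-Cre infection. Cells, 1,000 per well, had compound added 4 h post-plating, then virus at ~0.5 moi, and were cultured 44 h.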
* hit, by the source's call. Unless noted, calls come from the whole dose curve; as a rule, active = well fitted curve in the direction sought with a large enough effect; inconclusive = small, poorly fitted or top-dose-only effect, or another doubt; inactive = no such curve, though single readings can be large; an effect the other way counts as inactive or inconclusive.

Results for CN(Cc1ccc(Cl)c(Cl)c1)C(=O)C1CSC2(C)CCC(=O)N12 (stereo not given) ?
SARS PLP yeast: -0.3%; Pf growth 48h: inconclusive; Sm TGR inh: -1.7%; Pf growth 96h: inconclusive; HCMV inh: -82.2*; HCV inhibitor: 0.5%

What do the screens show for `Cc1cc(C)n2nc(N)nc2n1`?
HCMV inh: -37.3; HCV inhibitor: 38.2%

Results for COc1ccc(-c2csc3ncnc(N4CCN(c5cccc(C)c5C)CC4)c23)cc1 ?
SARS PLP yeast: 6.9%; Pf growth 48h: -29.2%; Sm TGR inh: 14.3%; Pf growth 96h: inconclusive; HCMV inh: -0.3; HCV inhibitor: inconclusive

What do the screens show for `COc1ccccc1-c1nc(SCC(=O)Nc2cc(C)on2)c2c(=O)n(C)c(=O)n(C)c2n1`?
SARS PLP yeast: 2.0%; Pf growth 48h: 6.7%; Sm TGR inh: 2.3%; Pf growth 96h: inconclusive; HCMV inh: -4.0; HCV inhibitor: inconclusive

What do the screens show for `CC1(C)CCCN(C(=O)c2ccc3c(c2NCCO)C(=O)c2ccccc2C3=O)C1`?
SARS PLP yeast: -4.7%; Pf growth 48h: 13.1µM*; Sm TGR inh: -0.4%; Pf growth 96h: inconclusive; HCMV inh: inconclusive; HCV inhibitor: inconclusive

How did Cc1cc2oc(=O)cc(CN3CCCCC3C)c2cc1C (stereo not given) do in these assays?
SARS PLP yeast: -2.5%; Pf growth 48h: 10.4µM*; Sm TGR inh: inconclusive; Pf growth 96h: 9.28µM*; HCMV inh: 4.8; HCV inhibitor: -18.7%

What do the screens show for `Cc1c(C(=O)NCc2ccccc2)sc2nc3n(c(=O)c12)CCC3`?
Sm TGR inh: -9.0%; HCMV inh: 42.0

How did CC(=O)N1CCOc2cc(S(=O)(=O)Nc3c(C)cccc3C(C)C)c(Cl)cc21 do in these assays?
SARS PLP yeast: -3.8%; Pf growth 48h: 8.28µM*; Sm TGR inh: 79.4µM*; Pf growth 96h: 5.22µM*; HCMV inh: 7.4

Results for CNC(=O)COC(=O)c1cc(=O)[nH]c2ccccc12 ?
SARS PLP yeast: 0.1%; Pf growth 48h: 26.5%; Sm TGR inh: 6.4%; Pf growth 96h: 0.1%; HCMV inh: -29.7; HCV inhibitor: 18.8%

How did Cn1nc(C(F)(F)F)c(C#N)c1N1CCN(c2ccccc2F)CC1 do in these assays?
Pf growth 48h: 23.0%; Sm TGR inh: -0.6%; Pf growth 96h: 12.6%; HCMV inh: -31.5; HCV inhibitor: 6.7%

Results for CCCCOc1ccc(C(=O)N/N=C/c2ccc(OCCN3CCCCC3)c(OC)c2)cc1 ?
SARS PLP yeast: -7.2%; Pf growth 48h: 11.7µM*; Sm TGR inh: -14.6%; Pf growth 96h: 11.7µM*; HCMV inh: 3.7; HCV inhibitor: inconclusive

Results for Cc1c(C)n(C)c2ccc(C(=O)NCCCN3CCN(c4ccccc4F)CC3)cc12 ?
SARS PLP yeast: -2.6%; Pf growth 48h: 10.4µM*; Sm TGR inh: -16.2%; Pf growth 96h: -20.1%; HCMV inh: 0.0; HCV inhibitor: inconclusive

What do the screens show for `Cc1ccc(NC(=O)Cn2c(=O)n(Cc3ccco3)c(=N)c3c4c(sc32)COC(C)(C)C4)cc1`?
SARS PLP yeast: -0.5%; Pf growth 48h: inconclusive; Sm TGR inh: -19.9%; Pf growth 96h: inconclusive; HCMV inh: -17.6; HCV inhibitor: 3.16µM*

How did O=C1c2ccccc2C(=O)c2c(Nc3ccc(CCO)cc3)ccc(O)c21 do in these assays?
SARS PLP yeast: -0.3%; Pf growth 48h: inconclusive; Sm TGR inh: -20.2%; Pf growth 96h: inconclusive; HCMV inh: 59.1; HCV inhibitor: inconclusive

Results for CSc1cccc(NC(=O)C2CCN(S(=O)(=O)c3ccc(F)cc3)CC2)c1 ?
Pf growth 48h: inconclusive; Sm TGR inh: -3.9%; Pf growth 96h: inconclusive; HCMV inh: -35.3; HCV inhibitor: 11.2µM*

Results for c1cncc(C2CCCCN2)c1 (stereo not given) ?
SARS PLP yeast: 0.1%; Pf growth 48h: 12.8%; Sm TGR inh: -0.9%; Pf growth 96h: 26.2%; HCMV inh: 27.8; HCV inhibitor: 16.0%

Results for Cc1ccc(NC(=O)CN2C(=O)NC3(CCCCCCC3)C2=O)cc1C ?
SARS PLP yeast: -1.8%; Pf growth 48h: -10.2%; Sm TGR inh: -10.2%; Pf growth 96h: -24.1%; HCMV inh: 59.2; HCV inhibitor: -6.0%

Results for CCOc1ccc(C(=O)COC(=O)c2nn(CC)c(=O)c3ccccc23)cc1 ?
SARS PLP yeast: 0.9%; Pf growth 48h: inconclusive; Sm TGR inh: -1.8%; Pf growth 96h: 6.2%; HCMV inh: inconclusive; HCV inhibitor: 17.5%

What do the screens show for `COc1ccc(Br)cc1CN1CCCC(C(=O)N2CCCCC2)C1` (stereo not given)?
SARS PLP yeast: 12.7%; Sm TGR inh: -10.2%; Pf growth 96h: inconclusive; HCMV inh: -28.7; HCV inhibitor: -16.4%

Results for CCOc1ccc(S(=O)(=O)NCC(c2ccco2)S(=O)(=O)c2ccc(C)cc2)cc1 (stereo not given) ?
Sm TGR inh: 0.316µM*; HCMV inh: -20.0

How did C=CCn1c(C(C)NC(=O)CCC)nc2ccccc21 (stereo not given) do in these assays?
SARS PLP yeast: 29.7%; Pf growth 48h: -2.9%; Sm TGR inh: -0.4%; Pf growth 96h: 120.3%; HCMV inh: -61.9*; HCV inhibitor: 11.2µM*

What do the screens show for `COc1ccccc1N1C(=O)CC(N(O)c2ccccc2)C1=O` (stereo not given)?
SARS PLP yeast: 1.1%; Pf growth 48h: 10.6%; Sm TGR inh: 39.8µM*; Pf growth 96h: 34.6%; HCMV inh: 39.1; HCV inhibitor: 8.7%

Results for CCCCNC(=S)N/N=C1\C(=O)c2cccc3cccc1c23 ?
SARS PLP yeast: 15.1%; Sm TGR inh: 6.0%; Pf growth 96h: 4.3%; HCMV inh: -11.6; HCV inhibitor: -29.1%

How did O=C(CSc1nc(=O)[nH]c2c1CCC2)Nc1cc(C(F)(F)F)ccc1Cl do in these assays?
Sm TGR inh: -17.9%; HCMV inh: -28.9

What do the screens show for `CC(=O)C1C(c2ccc(F)cc2)C2C(C)=NN=C2CC1(C)O` (stereo not given)?
SARS PLP yeast: 11.4%; Pf growth 48h: 1.5%; Sm TGR inh: 9.2%; Pf growth 96h: -26.2%; HCMV inh: 37.1; HCV inhibitor: 17.6%

What do the screens show for `CCOc1ccc(-n2c(SCC(N)=O)nc3c(c2=O)SCC3)cc1`?
SARS PLP yeast: 1.7%; Pf growth 48h: 8.28µM*; Sm TGR inh: -0.7%; Pf growth 96h: -30.5%; HCMV inh: 46.1; HCV inhibitor: -14.9%

Assay outcomes as filed in PubChem.
